# Measurements taken from PubChem BioAssay (Tox21).
# Inconclusive results are not listed. Where a call stands in place of a potency, no number is given. Activity calls are given as the source filed them. The call rests on the fitted dose curve.
# Test: p53 small molecule agonists, cell-based qHTS assay: qHTS cell viability counter screen (AID 1963581); further: nearly all actives have a fitted effect of over 45% in size
# Conditions: p53RE-bla HCT-116 viability, ATP luminescence, 16 h; series mostly up to 66 µM
# From the text: National Center for Advancing Translational Sciences [NCATS]
# Division of Preclinical Innovation [DPI]
# U.S. Environmental Protection Agency [EPA]
# National Institutes of Environmental Health Sciences [NIEHS]
# National Toxicology Program [NTP]
# U.S. Food and Drug Administration [FDA]
# p53, a tumor suppressor protein, is activated following cellular insult, including DNA damage and other cellular stresses. The activation of p53 regulates cell fate by inducing DNA repair, cell cycle arrest, apoptosis, or cellular senescence. The activation of p53, therefore, is a good indicator of DNA damage and other cellular stresses. The CellSensor p53RE-bla HCT-116 cell line (Invitrogen) contains a stably integrated beta-lactamase reporter gene under control of the p53 response elements. The activation of the reporter gene under culture conditions can be detected by fluorescence intensity. This cell line was used to screen the Tox21 compound library in a 1536-well plate format and to identify agonists that activate the p53 signaling pathway. The cytotoxicity of the Tox21 compound library against the p53 RE-bla HCT-116 cell line was tested in parallel by measuring the intra cellular ATP content in the same wells.
# Tox21 Assay Protocol Summary:
# The p53RE-bla cells were dispensed at 4,000 cells/5 ul/well in 1536-well black wall/clear bottom plates using a Multidrop dispenser. After the assay plates were incubated at a 37 C/5% CO2 incubator for 5 hours, 23 nL of compounds dissolved in DMSO, positive controls or DMSO only was transferred to the assay plate by a pin tool. The plates were incubated at 37 C for 16 hours. After 1 uL of LiveBLAzerTM B/G FRET substrate was added using a Flying Reagent Dispenser, the plates were incubated at room temperature for 2 hours, and fluorescence intensity was measured by an Envision plate reader. For cell viability readout that measures cytotoxicity, 4 ul/well of CellTiter-Glo reagent was added into the assay plates using a Flying Reagent Dispenser. After 30 min incubation at room temperature, the luminescence intensity in the plates was measured using a ViewLux plate reader.
# Potency means the concentration at half of the fitted maximal effect.
SMILES,Potency,"activity change, negative = cytotoxicity"
C[C@@H](O)[C@H]1C(=O)N2C(C(=O)O)=C(SCCN=CN)C[C@H]12,inactive,
CCCc1ccccc1,inactive,
CC[C@H](c1ccc(O)cc1)[C@@H](CC)c1ccc(O)cc1,inactive,
Cc1ccc2c(ccc3ccccc32)c1,inactive,
OC[C@H]1O[C@H](O[C@H]2O[C@H](CO)[C@@H](O)[C@H](O)[C@H]2O)[C@H](O)[C@@H](O)[C@@H]1O,inactive,
Cc1occc1S,inactive,
Nc1nc(N)c2nc(-c3ccccc3)c(N)nc2n1,inactive,
N=c1nc(N2CCCCC2)cc(N)n1O,inactive,
O=S(=O)(O)c1ccc2c(N=Nc3ccc(S(=O)(=O)O)c4ccccc34)c(O)c(S(=O)(=O)O)cc2c1,,-2.08% [at 5.99 µM] (inactive)
CCC(COC(=O)CCS)(COC(=O)CCS)COC(=O)CCS,inactive,
CCSC(=O)N(CC)CC,inactive,
CCC(C)c1ccccc1O (stereo not given),inactive,
COC(=O)c1cc(Cl)ccc1OC,inactive,
NC1CCCCC1N (stereo not given),inactive,
CC(C)CCCCCOC(=O)CCS,inactive,
NS(=O)(=O)c1ccccc1OC(F)(F)F,inactive,
CCCCNc1ccccc1,inactive,
CCCCCCCCCCCCCCCCBr,,4.33% [at 13.5 µM] (inactive)
CCCCC(C)C(=O)O (stereo not given),inactive,
CC[N+](C)(C)c1cccc(O)c1,inactive,

SMILES,Potency,"activity change, negative = cytotoxicity"
CC(C)c1cccc(O)c1,inactive,
C/C=C/C(=O)C1=C(C)C=CCC1(C)C,inactive,
CCOC(C)(C)C,inactive,
O=C1CCCCC1,inactive,
CC(O)CCCCn1c(=O)c2c(ncn2C)n(C)c1=O (stereo not given),inactive,
CNCCO,inactive,
CCCCCCCCO[C@@H]1O[C@H](CO)[C@@H](O)[C@H](O)[C@H]1O,inactive,
CC(=O)OCCN(CCOC(C)=O)c1ccc(N=Nc2ccc([N+](=O)[O-])cc2C#N)cc1,inactive,
O=C1OC(=O)c2ccccc21,inactive,
Cc1cc(C)cc(OCC2CNC(=O)O2)c1 (stereo not given),inactive,
CCN(CC)S(=O)(=O)c1ccc(C(=O)O)cc1,inactive,
C1CCCNCCC1,inactive,
CN(C)C(=O)Oc1ccc[n+](C)c1,inactive,
CC(=O)OC/C=C(\C)CC/C=C(\C)CCC=C(C)C,inactive,
CCOC(=O)C(C)Oc1ccc(Oc2cnc3cc(Cl)ccc3n2)cc1 (stereo not given),inactive,
O=C1OC[C@H](Cc2cccc(O)c2)[C@H]1Cc1cccc(O)c1,inactive,
CC(=O)Oc1ccccc1C(=O)Nc1ncc([N+](=O)[O-])s1,11.7 µM (active),
CCCO,inactive,
O=c1[nH]c(=O)c2cn[nH]c2[nH]1,inactive,
O=C(O)c1cc(-c2ccccc2)nc2ccccc12,inactive,
